An excerpt weighted towards active compounds, which were near 3.8% of everything screened.
aDG glyco act: increases alpha dystroglycan glycosylation; activation, % at 10 µM; Pro5-aDG cells, alpha-DG glycosylation AlphaScreen (IIH6); 0% Pro5, 100% B10-LARGE cell signal; 360,000 tested, 0.22% active;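 active = activation of at least 8% versus controls, or a plate z-score of at least 8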;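 also: Pro5 are CHO cells carrying HIG-tagged alpha-DG that lacks glycosylation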
H9c2 protect: protects H9c2 cardiomyocytes from peroxide injury; H2O2 injury protection, ATPLite, 2 h; 360,000 tested, 0.63% active; protection from H2O2 cell death, % at 20 µM; AID 588492;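 active = compounds giving at least 50% protection of heart cells from peroxide-induced death in the single-dose screen, raw or plate-pattern-corrected value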;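 also: 0% = DMSO wells with peroxide and 100% = DMSO wells without peroxide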
Yeast superoxide: yeast age-related superoxide inhibition as caloric restriction mimetic; 330,000 tested, 0.18% active; superoxide response (% of plate mean), % at 10 µM; AID 2690; S. cerevisiae aged cells, superoxide DHE fluorescence; hits give low values;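 active = superoxide response under a set limit, about three screen SD below normal, cut at about 65% in these data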;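 also: yeast aged for seven days with compound at 30 °C before DHE staining; 100% = average MFI of all compound-treated wells on the plate with controls excluded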
FAS-TE inh: inhibitors of human fatty acid synthase thioesterase domain; AID 602261; P49327; recombinant FAS-TE, OMFH fluorogenic substrate, fluorescence endpoint; 360,000 tested, 0.67% active; inhibition, % at 15 µM;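 active = compounds whose normalised, plate-corrected inhibition of enzyme fluorescence in the single-dose primary screen is 50% or more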;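 also: 0% = DMSO with enzyme and 100% = substrate without enzyme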
Mot1-301 SUMO: blocks SUMOylation pathway, rescuing yeast Mot1-301 growth. S. cerevisiae Mot1-301 growth rescue, ATP luminescence, 38.5C; percent above DMSO median, 100 means doubled. growth rescue, % at 18.8 µM. 320,000 tested, 1% active. AID 2716;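 active = every valid replicate shows activation above 250% relative to neutral control wells; inactive = the rest, any valid replicate at or below 250%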;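 also: OY570 slx delta 5 strain wells were the positive control but not used for scaling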
MPTP block: inhibitors of mitochondrial permeability transition pore | isolated mouse mitochondria, Ca2+ swelling absorbance, 30 min | inhibition, % at 10 µM | 360,000 tested, 1.4% active;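 active = inhibition of 50% or more, scaled per plate between neutral and stimulator controls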;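 also: 0% = DMSO wells given calcium and 100% = 1 mM EGTA wells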
Mot1 SUMO dose: yeast SUMO pathway inhibition in dose response; shares compounds with Mot1-301 SUMO; growth activity, percent, % at 42 µM; AID 493004; 2,300 tested, under 10 active; S. cerevisiae Mot1-301 galactose growth, ATP luminescence, 24 h; -100 = growth of slx-deleted rescue strain;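 active = Signal drops as the depositor expects, and the fitted half-maximal dose is no more than ten times the top valid tested dose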;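 also: more negative values mean stronger growth rescue toward the control strain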
* marks the source's active call; other numbers are inactive results; . = no result shown; + = active, no number.

SMILES	aDG glyco act	H9c2 protect	Yeast superoxide	FAS-TE inh	Mot1-301 SUMO	MPTP block	Mot1 SUMO dose
CCOc1ccc(-n2cc(C(=O)Nc3cccc(OC)c3)c3cc(OC)c(OC)cc3c2=O)cc1	0	30	93	45	0	0	.
CC1(C)CNc2cc([N+](=O)[O-])ccc2S1	0	-14	114	5	810*	6	2
CC(C)CCOCc1nc2sc3c(c2c(=O)[nH]1)CCC(C)C3 (stereo not given)	0	2	98	-3	593*	1	0
Cc1cccc(-n2nnnc2SCC(=O)Nc2ccc(N3CCN(C)CC3)cc2)c1	0	10	97	-2	-2	0	.
O=c1c2ccccc2ncn1Cc1ccc(Cl)cc1	0	2	102	2	987*	-5	0
CCN1C(=NCc2cccc(Cl)c2)N[C@@H](c2cccc(F)c2)C(C(=O)OC)=C1C	2	-6	103	-3	773*	0	0
C[C@H]1CN([C@@H](C)CO)C(=O)CCCn2cc(nn2)CO[C@@H]1CN(C)C(=O)c1cc(-c2ccccc2)on1	0	2	.	-10	.	-1	.
O=C(c1ccc(OC2CCN(CCc3ccccc3)CC2)cc1)N1CCCC1	0	7	97	-3	608*	0	0
Cc1ccc(OC(=O)c2ccc3c(=O)n4c(nc3c2)CCC4)cc1	0	-12	.	7	.	-3	.
CN(C)CCN(Cc1ccc(Cl)cc1)c1ccccn1	0	14	99	0	558*	1	-1
CC(C)(C)c1ccc(C(=O)NCCC(=O)N2CCN(c3ncccn3)CC2)cc1	0	-7	103	-4	552*	-4	0
CSCCC(=O)Nc1nc(-c2ccccn2)cs1	1	37	.	-2	.	-1	.
N#Cc1c(NC(=O)c2ccc([N+](=O)[O-])o2)sc2c1CCC2	0	-24	104	22	466*	9	0
COc1ccc(NC(=O)c2c[nH]n3c(=O)cc(C4CCN(C(=O)OC(C)(C)C)CC4)nc23)cc1Cl	0	8	89	30	-14	2	.
COC(=O)c1ccccc1NC(=O)c1cnn2c(C)cc(C)nc12	0	1	90	4	892*	1	1
c1ccc2cc(C3CCCCC3)ncc2c1	0	-4	92	6	738*	-1	0
Cc1nnc(NC(=O)c2ccc(-c3cccc(C(F)(F)F)c3)o2)s1	2	0	103	-3	+	-1	0
CC(C)CN(C(=O)COC(=O)c1ccc2c(c1)OCO2)c1c(N)n(Cc2ccccc2)c(=O)[nH]c1=O	0	3	100	-3	710*	-1	1
CCc1cc(=O)oc2cc(C)cc(OC(C)C(=O)NCCN3CCOCC3)c12 (stereo not given)	0	4	93	-5	-16	-2	.
CN(C)c1cc2c3ccccc3n(C)c2cc1N	0	2	.	3	.	-1	.
CCOC(=O)C1=C(C)NC(C)=C(C(=O)OCC)C1C(=O)OC1CCOC1=O (stereo not given)	0	-5	105	-4	463*	0	0
CN1C[C@@H]2[C@@H]3C(=O)N(C)C(=O)[C@@H]3[C@](C)(C1=O)N2C(=O)c1ccc(C(F)(F)F)cc1	0	1	.	-9	.	-1	.
O=C(CSc1nc2ccccc2o1)Nc1nc2ccccc2s1	3	-8	103	2	5	10	.
O=C(Cn1cccc1C(=O)c1ccccc1)NCCCN1CCOCC1	0	-4	103	-12	-13	-10	.
Cc1cc(C)c(NC(=O)CS(=O)CC(=O)N2CCN(c3cccc(C)c3C)CC2)c(C)c1 (stereo not given)	0	-3	103	0	33	-2	.
CCc1nn(C)c(N)c1C	0	-4	98	-3	392*	2	0
COc1ccccc1N1CCN(C(=O)c2ccc(N3CCCCS3(=O)=O)cc2)CC1	2	1	85	-5	607*	0	1
COc1ccc(C(=O)NC(=S)Nc2ccc(CN3CCCCC3)cc2)cc1Cl	5	-1	106	1	636*	0	-1
